Assay results from the supplement of paper PMC3334620.
Whole data set: some 33,000 sequences, median “E-score (-0.5 to 0.5)” near -0.036, cut for the highest 2% near 0.37. What follows is part of a selection rich in the highest values, with near analogues and random picks from the rest.

target: T1, Yer064c (UniProt P40041); test: PBM E-score (8-mer binding enrichment) (E-score (-0.5 to 0.5)); higher = stronger / more preferred TF binding; details: protein concentration: 200 nM; construct: GST-full length
T1 sequence: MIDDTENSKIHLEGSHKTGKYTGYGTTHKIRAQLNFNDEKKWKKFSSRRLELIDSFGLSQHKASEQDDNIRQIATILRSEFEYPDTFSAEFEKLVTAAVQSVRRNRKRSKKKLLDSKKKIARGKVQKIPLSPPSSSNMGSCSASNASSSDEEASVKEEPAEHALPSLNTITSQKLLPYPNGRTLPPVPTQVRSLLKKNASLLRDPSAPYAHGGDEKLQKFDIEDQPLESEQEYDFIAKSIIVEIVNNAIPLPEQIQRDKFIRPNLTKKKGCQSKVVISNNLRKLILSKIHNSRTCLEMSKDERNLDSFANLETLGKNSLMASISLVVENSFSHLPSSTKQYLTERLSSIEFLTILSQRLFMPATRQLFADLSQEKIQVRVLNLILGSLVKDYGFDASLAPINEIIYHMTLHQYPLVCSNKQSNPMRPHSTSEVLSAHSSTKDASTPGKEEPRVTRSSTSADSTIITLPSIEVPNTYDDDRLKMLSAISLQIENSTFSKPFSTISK
Procedure, shortened: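 Yeast transcription factors, full-length or as DNA-binding domains, were expressed with a GST tag using PURExpress in vitro transcription/translation. At about 100-200 nM they were applied to universal all-10-mer Agilent arrays, double-stranded by primer extension on fresh or once-stripped slides. Fluorescent anti-GST detected bound protein, and masliner normalised the scans. E-scores for ungapped eight-base words, pooled with reverse complements, came from the Universal PBM Analysis Suite.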

Sequence	PBM E-score
TACTACGA	0.181
TGGCGCAA	-0.15
CGGCTGCA	-0.189
GATGATGA	0.256
GCCAGCAA	-0.238
GCGTCAGC	-0.304
ATGATTTC	0.403
CTTGACTC	0.463
CCTCAGCA	-0.202
CTGGCCGC	-0.163
ACTACTCA	0.344
CGTGAGTC	0.48
CTGACCCC	-0.221
ACGAGTAG	0.039
GACTCGAA	0.396
GGCAACTA	-0.0239
TAGACTCA	0.413
GATGATCA	0.323
ACGAACGT	-0.129
AATAATCA	0.382
AGGTCACC	0.00721
TATAGTGA	0.134
GTCTTGTA	0.0119
CTTGATTA	0.303
CTCTCCAC	-0.0601

Sequence	PBM E-score
CGTGAGTA	0.323
ACGCATAC	-0.135
CGGACTCC	0.191
ACTAGTCA	0.456
AACGAGTT	0.0273
CGTAGTCC	0.262
AGATCTTA	0.137
GTCAATCA	0.389
ACGTCACC	-0.162
ATCTTCCG	-0.0471
ACGCCTAG	-0.133
GCTGAGTA	0.212
ATTCACCC	0.0614
CTAATTAG	0.175
ATTTAGGG	-0.0441
CCATGCCA	-0.113
GACTCAAC	0.472
ATTTTTCG	0.00581
CACTCCTA	-0.0701
AATATAAA	0.0817
CACAGTCA	0.411
GATTAATA	0.325
CCGACTGA	0.192
AAGATTCA	0.37
CCCGCTGC	-0.00295

Sequence	PBM E-score
GAGCTTCA	-0.142
AATGACAG	-0.045
CCTACGAA	-0.211
CCTGATTC	0.399
AGGACTGA	0.244
CTCAAATC	0.158
ACTCATCC	0.455
GATTCACC	0.372
AAACGGGG	-0.128
ACCAAAAA	0.186
CCCGCCCC	-0.223
CTCATGAG	0.3
AAGAGCGC	0.0664
GAGTACCA	0.252
ATCGTCAC	-0.00908
GCGGAGTA	-0.0756
GGGCACCC	-0.269
AACGGGAT	-0.185
AGTGACAC	-0.0262
AAATCCCA	-0.203
AGCCATGA	0.282
GCTGTAGA	-0.0534
CTTACTCC	0.128
CCGTCACA	-0.22
CAGACTCG	0.218

Sequence	PBM E-score
ATGTAGTA	0.0442
ATATTGGC	-0.228
GATTCATA	0.381
AGGTAGTA	0.0729
AATCACGC	0.391
ACGTCCGG	-0.217
CGTCGTCA	-0.142
TACTAAGA	0.113
ATTCCTAA	0.183
GCGAGTCA	0.485
ACGGCGAG	0.0206
AGTCAAGA	0.414
GAACCGTC	-0.209
AGACACTG	0.0291
TACTCCAA	0.00552
GTTGGTGA	0.115
GAGACTGC	0.217
TGAGCTAA	0.189
ATTCATAG	0.166
ACCCTGTG	-0.0328
AAGTCACT	0.399
ATTAGGCC	0.00222
GAGTCTGC	0.312
CGCGAGTA	0.0526
CTCAATCA	0.402

Sequence	PBM E-score
TAATTCAA	0.14
GAATGAGA	0.0143
AACTCTTA	0.0866
AGATAGTC	0.403
ACTAATCT	0.273
CTGCCTAC	-0.0918
TTGTCAAA	0.0143
TGGCTAAA	0.306
ACGCGACA	-0.128
CAAAGTCA	0.399
CGTCGCTA	-0.0862
GAGGACTC	0.387
CCTTACAG	-0.2
AACCAACC	-0.128
CGGTAGTA	0.0891
GTCGCTCA	0.171
ACGCTGTA	-0.00895
ACATCATA	0.107
AATTCAAC	-0.0608
ACTGCGGA	-0.0234
CCTAGTCC	0.0749
GGGCCGAA	-0.287
ACGAGTCA	0.48
CACTCTAC	0.0903
GAACTGAC	-0.0132

Sequence	PBM E-score
ACCTGGCA	-0.145
AGTCTTCG	0.418
GAGGACCA	-0.0209
TAGAGAGA	0.0957
GTGGGTTA	0.103
CGTCAAGA	-0.229
GCTTCGAC	-0.126
CGAGGCTA	-0.0432
GACTACAA	0.402
AAATGACT	0.475
CTGATTGA	0.305
GGAAGCCC	-0.374
GGCGACGA	-0.226
CCGATTAC	-0.132
CATGAATA	0.178
AGAGCTCG	-0.222
CATCACAC	0.0825
AGGCGACT	0.387
AATTCCCC	-0.128
CGATTAAA	0.249
GGTCAACC	-0.0162
AGTAGTAA	0.156
AGTCTTTC	0.372
CTTCTGCC	-0.225
CGAGATTC	0.0578

Sequence	PBM E-score
GTTTGCTA	0.0898
ACTCCAAT	0.238
AATCAAAT	0.23
ACGGAGAT	0.0115
CATCACCC	-0.0525
AATCACAA	0.362
ACAAGACT	0.37
ATTTAATC	0.366
GATCATCA	0.142
AGACAGCC	-0.181
ACGTAGTG	-0.132
ACTGCGTA	0.0638
CGCGTCTA	-0.228
AGGTAGTC	0.407
CTCACGCC	0.172
GAGTTGCC	-0.149
CTGAGAGA	-0.0026
TGTCAGAA	-0.00325
CTCCCGAG	0.0821
ATGCGAAG	-0.0967
GTACTCAC	0.387
CTGACTGA	0.395
AAGGAACG	-0.167
CGGTGCAG	-0.0907
AAAAGCCG	-0.213

Sequence	PBM E-score
CAGTCGCC	0.254
AGTAAGAT	0.0659
CACTCAAA	0.107
CGTCTTCC	-0.0994
CCCCGTAA	-0.0314
GACTCGTA	0.419
GTGGTGGA	-0.14
TCTAGTAA	-0.0245
CCTCTGTA	-0.108
GGTCCATA	-0.194
CGTCTTCA	-0.115
TCTCCCCA	-0.153
GAGACTAA	0.413
GAATAGCC	-0.0409
ATTAGAAT	0.186
GTTTATTA	0.148
GTTGACGA	0.126
CAACACAC	0.0236
AGCCGAGA	0.0772
CCAACAAA	-0.069
AATCACGT	0.382
AAGGAAGG	-0.0955
ACCTGAAA	-0.0522
CAAAAGCC	-0.227
CTTGGGAA	0.0531

Sequence	PBM E-score
TGACGACA	0.102
CATGATTA	0.453
GAGACAGC	0.136
CAGTCGGA	0.118
AAGGAGTC	0.412
GATGAACC	0.0652
CAACGTGC	-0.137
GACTCACC	0.478
GCCAACCC	-0.343
CAGAGGGA	-0.199
ACAAGAGT	0.149
CCGGGCCC	-0.315
CGATTCCA	-0.102
AAACTAAA	0.0515
TGAATCAA	0.419
CGTCTTAG	-0.188
CCCAAGCC	-0.171
TATAGTAA	0.0693
CGACTAGC	0.297
CCAGTCGC	-0.0128
AATCCAGC	-0.149
